The supplement of paper PMC6555819

The sequences below were run on PPARg DBDmut:RXRa IVT, anti-PPARg (DBD mutation: PPARg1 K132A/R137A, NR concentration 270 nM, RXRa partner concentration 90 nM) (assay: PBM binding z-score (relative to random genomic background probes); higher = stronger binding; sequences stand for … in GC…GCGATTGACAGCGTAGAATGAAGG).
Method in brief: (§1)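 Ligand-free nuclear receptor dimers were bound for 1 h to custom Agilent 4×180K protein-binding microarrays. Detection used antibodies against each partner (one per run). Binding z-scores rest on regression-normalized fluorescence, with random background probes as the reference.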
CGTCCAAGGTCGTAGGAGGTCAGTGAAGACAGAT was tested, and the PBM binding z-score was -0.489.
TCTGCTAGGTCAACGATGATCAGCTAATCTGCTA showed a PBM binding z-score of 0.35.
Work on TCAAATAGGTAAAGGTGAAAGTCGAACGATATGA yielded a PBM binding z-score of 1.88.
TCTATTAGTTGATTAGGGCAACTGAAACAGCGGA gave a PBM binding z-score of 1.14.
AGAATGAGGTAATACGTAGATCAGGGAAGAAAGT was tested, and the PBM binding z-score was 1.02.
ACTATTAGTTGACTTAGGACAACCGATACGACGC showed a PBM binding z-score of 1.42.
Sequence AGTCAAAGTTCAGGACGAAGTAACGTAAAGCACG has a PBM binding z-score of 0.781.
In the case of TCTTGTAGATCAAGGGTTAAGAAAGCCGAAGCCT, the PBM binding z-score is reported as 0.632.
For CGAACTAGGTCGGAACAGGACAGTGAAGGATGAT, the PBM binding z-score was 0.508.
Work on AGAACGAGGGCAATAAGTTGATAGCACGGGTGGC yielded a PBM binding z-score of 0.463.
With AGAACGATGGCACGCTGAGTTGATAGCAGAGTAG the PBM binding z-score was 0.264.
With GATACAGGGTCAGCTAGAGGACAGAGTATGGAAA the PBM binding z-score was 0.573.
For TCATATAGGTAAATGCTAGGTGAAAGTGCGATCT, the PBM binding z-score was 0.822.
Sequence GCTAGTTGGTCAGTAAAAGGTCAGACACCGGTCG has a PBM binding z-score of -0.192.
Sequence AGAATGAGGTTACCAAACATCAGGGAAACGCTTG has a PBM binding z-score of 1.44.
In the case of ACTCGGAAGACAAAGGTCAGAGCTACGCCAGTGA, the PBM binding z-score is reported as 0.488.
Sequence ACAGACAGGTTAGTGAAGGTAACTCAGCTGGACG has a PBM binding z-score of 0.284.
In the case of TCTATTAGTTGACTAGGGCAACCGAAACAGCGGA, the PBM binding z-score is reported as 0.37.
ACTAGCAGGCCAAGTTTGGGTCACTTAAACAAAG was tested, and the PBM binding z-score was -0.398.
Work on CCTACTGGGCCACGAAAGCTCATTGATTCAGTGA yielded a PBM binding z-score of 0.172.
ACTAGCAGGCCAGGTTTGGGTCACTCAAACAAAG showed a PBM binding z-score of -0.511.
With TAGCCTACGTCAGATCGGGCCAGTATACGCTATA the PBM binding z-score was -1.21.
With TAGCCTAGGTCATTCAGGGGCCAGTTTAGAAAGC the PBM binding z-score was 0.115.
Work on CTCGAAAGGTCGTGCTCACGTGAGTATACCAAAC yielded a PBM binding z-score of 0.551.
In the case of GCTCGGAGGACAAGGTCAGAGCATTGTCCGTAGA, the PBM binding z-score is reported as -1.46.
For TAGCCTAGGTCAGATCGGGCAAGTATACGCTATA, the PBM binding z-score was -0.209.
CAAACTAGGTCAAGGTCATAGTCGGTTTGTGCCA gave a PBM binding z-score of 4.59.
TTACCAAGGTGAAGGTCCTTGATCCCTCTGTAGA showed a PBM binding z-score of -0.58.
Sequence CGAACGAGGGCATGAGTTGACAGCAAATGCCGAT has a PBM binding z-score of -0.484.
With ATCGAAAGGTCGAACGTGAGTATACCCACCCGAA the PBM binding z-score was 1.19.
For TCTGCTAGGTCAGCTGGTCAGCTAACGAGCTGCC, the PBM binding z-score was -0.25.
In the case of GATACAGGGTCAGCCAGAGGCCAGAGTATGGAAA, the PBM binding z-score is reported as 0.315.
In the case of GCTATTAGTTGAAAGGGCAACCCAATGATTCTCG, the PBM binding z-score is reported as -0.129.
For GCGACTGGGGCATCAGCAGTTTACCATAACTTAA, the PBM binding z-score was -0.206.
ATATGAAGGTTACATCCGGGTCATTCAGGCTATG was tested, and the PBM binding z-score was 1.37.
Sequence CGTCAAAGATCAACTAAGGTAACGTAAAGCACGC has a PBM binding z-score of 0.6.
Work on AGATTGAGGTTAAGATCAGGGAAACAGAATACAT yielded a PBM binding z-score of 1.37.
For GATACAGGGTCAAGGCCAGCGTACGCGTATTGAT, the PBM binding z-score was 0.49.
AGTACGAGGGCACGCTGAGTTGATAGCAGAGTAG gave a PBM binding z-score of 0.166.
With TGAATGAGGTTAAAGATCCGGGAACGTGGCGTCG the PBM binding z-score was 0.774.

These sequences were tested on PPARg DBDmut IVT, anti-PPARg (DBD mutation: PPARg1 K132A/R137A, NR concentration 270 nM) in the same assay as above.
Method in brief: as §1
CGTCCAAGGTCGTAGGAGGTCAGTGAAGACAGAT showed a PBM binding z-score of -0.725.
For TCTGCTAGGTCAACGATGATCAGCTAATCTGCTA, the PBM binding z-score was 0.888.
TCAAATAGGTAAAGGTGAAAGTCGAACGATATGA was tested, and the PBM binding z-score was 0.968.
TCTATTAGTTGATTAGGGCAACTGAAACAGCGGA gave a PBM binding z-score of 0.725.
In the case of AGAATGAGGTAATACGTAGATCAGGGAAGAAAGT, the PBM binding z-score is reported as 0.684.
In the case of ACTATTAGTTGACTTAGGACAACCGATACGACGC, the PBM binding z-score is reported as 1.67.
AGTCAAAGTTCAGGACGAAGTAACGTAAAGCACG showed a PBM binding z-score of 0.688.
Sequence TCTTGTAGATCAAGGGTTAAGAAAGCCGAAGCCT has a PBM binding z-score of -0.0594.
For CGAACTAGGTCGGAACAGGACAGTGAAGGATGAT, the PBM binding z-score was -0.428.
Work on AGAACGAGGGCAATAAGTTGATAGCACGGGTGGC yielded a PBM binding z-score of -0.691.
With AGAACGATGGCACGCTGAGTTGATAGCAGAGTAG the PBM binding z-score was -0.833.
GATACAGGGTCAGCTAGAGGACAGAGTATGGAAA was tested, and the PBM binding z-score was 0.147.
Sequence TCATATAGGTAAATGCTAGGTGAAAGTGCGATCT has a PBM binding z-score of 0.878.
Work on GCTAGTTGGTCAGTAAAAGGTCAGACACCGGTCG yielded a PBM binding z-score of 0.136.
For AGAATGAGGTTACCAAACATCAGGGAAACGCTTG, the PBM binding z-score was 0.505.
With ACTCGGAAGACAAAGGTCAGAGCTACGCCAGTGA the PBM binding z-score was -0.549.
In the case of ACAGACAGGTTAGTGAAGGTAACTCAGCTGGACG, the PBM binding z-score is reported as 0.465.
With TCTATTAGTTGACTAGGGCAACCGAAACAGCGGA the PBM binding z-score was 0.987.
Sequence ACTAGCAGGCCAAGTTTGGGTCACTTAAACAAAG has a PBM binding z-score of -0.134.
CCTACTGGGCCACGAAAGCTCATTGATTCAGTGA showed a PBM binding z-score of 0.266.
ACTAGCAGGCCAGGTTTGGGTCACTCAAACAAAG gave a PBM binding z-score of -0.687.
TAGCCTACGTCAGATCGGGCCAGTATACGCTATA was tested, and the PBM binding z-score was 0.256.
Work on TAGCCTAGGTCATTCAGGGGCCAGTTTAGAAAGC yielded a PBM binding z-score of 0.428.
In the case of CTCGAAAGGTCGTGCTCACGTGAGTATACCAAAC, the PBM binding z-score is reported as 0.796.
GCTCGGAGGACAAGGTCAGAGCATTGTCCGTAGA was tested, and the PBM binding z-score was -0.733.
TAGCCTAGGTCAGATCGGGCAAGTATACGCTATA was tested, and the PBM binding z-score was -0.848.
Sequence CAAACTAGGTCAAGGTCATAGTCGGTTTGTGCCA has a PBM binding z-score of 1.94.
TTACCAAGGTGAAGGTCCTTGATCCCTCTGTAGA gave a PBM binding z-score of -0.0809.
CGAACGAGGGCATGAGTTGACAGCAAATGCCGAT was tested, and the PBM binding z-score was -0.439.
ATCGAAAGGTCGAACGTGAGTATACCCACCCGAA showed a PBM binding z-score of 0.459.
In the case of TCTGCTAGGTCAGCTGGTCAGCTAACGAGCTGCC, the PBM binding z-score is reported as -0.593.
Sequence GATACAGGGTCAGCCAGAGGCCAGAGTATGGAAA has a PBM binding z-score of -0.142.
GCTATTAGTTGAAAGGGCAACCCAATGATTCTCG showed a PBM binding z-score of 0.251.
With GCGACTGGGGCATCAGCAGTTTACCATAACTTAA the PBM binding z-score was 0.0271.
In the case of ATATGAAGGTTACATCCGGGTCATTCAGGCTATG, the PBM binding z-score is reported as 1.68.
Sequence CGTCAAAGATCAACTAAGGTAACGTAAAGCACGC has a PBM binding z-score of 0.489.
AGATTGAGGTTAAGATCAGGGAAACAGAATACAT was tested, and the PBM binding z-score was 1.38.
GATACAGGGTCAAGGCCAGCGTACGCGTATTGAT showed a PBM binding z-score of -0.316.
Work on AGTACGAGGGCACGCTGAGTTGATAGCAGAGTAG yielded a PBM binding z-score of 0.462.
TGAATGAGGTTAAAGATCCGGGAACGTGGCGTCG was tested, and the PBM binding z-score was 0.25.
